From PubChem BioAssay (NCATS)
Inconclusive results are not listed. Entries that show only a call come without a potency. The source made the active and inactive calls. Unless noted, calls follow the shape of the dose curve; as a rule, active = well fitted curve in the direction sought with a large enough effect; inconclusive = small, poorly fitted or top-dose-only effect, or another doubt; inactive = no such curve, though single readings can be large; an effect the other way counts as inactive or inconclusive.

How the values were obtained:
[1] = target: Mitogen-activated protein kinase 10 (Mus musculus) (UniProt Q61831); assay: JNK3 AlphaScreen Assay (AID 530; active = well fitted curve in either direction with a large enough effect, not every such curve was filed as active;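 also: kinase came from lysate of stimulated human HepG2 cells; signal reports phosphorylation of biotinylated GST-cJun 1-79 at Ser73 with 10 µM ATP; series mostly up to about 57 µM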)
Procedure, shortened: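 Phosphorylation of biotinylated GST-cJun(1-79) at Ser73 is measured by AlphaScreen proximity luminescence. Enzyme is JNK3 in HepG2 lysates activated with interleukin-1beta and tumor necrosis factor alpha; ATP is 10 uM final.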

[2] = target: Cytochrome P450 3A4 (Homo sapiens) (UniProt P08684); assay: qHTS Assay for Inhibitors and Substrates of Cytochrome P450 3A4 (AID 884); also: potency is read from the fitted curve at half-maximal effect; nearly all actives have a fitted effect of over 50% in size
Procedure, shortened: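 Luminescent readout of luciferin produced by CYP3A4 (20 nM) dealkylation of Luciferin-PPXE, 25 uM (its KM). NADPH-driven reaction ran 60 min at RT after 10 min compound preincubation; data scaled to 57 uM ketoconazole as 100% inhibition.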

[3] = target: Cytochrome P450 3A4 (Homo sapiens) (UniProt P08684); assay: qHTS Assay for Activators of Cytochrome P450 3A4 (AID 885); also: nearly all actives have a fitted effect of over 65% in size
Procedure, shortened: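 Luminescent readout of luciferin formed from 25 uM Luciferin-PPXE (KM level) by 20 nM CYP3A4 in 200 mM KPO4, with 60 min NADPH-driven reaction at room temperature after 10 min compound exposure. Ketoconazole (57 uM) defined 100% inhibition.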

[4] = target: Calcium and integrin-binding protein 1 (Homo sapiens) (UniProt Q99828); assay: Primary qHTS for Identification of Calcium Integrin Binding Protein 1 (CIB1) Competitor (AID 1508620);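 also: GST tagged CIB1 binding a fluorescein labelled alphaIIb integrin peptide tracer; top concentration of the series differs between compounds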
Procedure, shortened: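 Fluorescence polarization competition: CIB1-GST (1 uM final) preincubated with compound 15 min at room temperature, then FITC-labeled alphaIIb peptide (100 nM final) added for another 15 min. Polarization read at Ex 480/Em 540.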

Chain of Calcium and integrin-binding protein 1 (Homo sapiens) (Q99828 whole entry, looked up): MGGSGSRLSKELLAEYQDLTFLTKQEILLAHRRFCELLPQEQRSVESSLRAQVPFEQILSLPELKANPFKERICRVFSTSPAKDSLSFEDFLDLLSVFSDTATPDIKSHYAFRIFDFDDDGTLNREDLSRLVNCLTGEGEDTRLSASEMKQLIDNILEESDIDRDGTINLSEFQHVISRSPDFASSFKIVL
Chain of Cytochrome P450 3A4 (Homo sapiens) (P08684 whole entry, looked up): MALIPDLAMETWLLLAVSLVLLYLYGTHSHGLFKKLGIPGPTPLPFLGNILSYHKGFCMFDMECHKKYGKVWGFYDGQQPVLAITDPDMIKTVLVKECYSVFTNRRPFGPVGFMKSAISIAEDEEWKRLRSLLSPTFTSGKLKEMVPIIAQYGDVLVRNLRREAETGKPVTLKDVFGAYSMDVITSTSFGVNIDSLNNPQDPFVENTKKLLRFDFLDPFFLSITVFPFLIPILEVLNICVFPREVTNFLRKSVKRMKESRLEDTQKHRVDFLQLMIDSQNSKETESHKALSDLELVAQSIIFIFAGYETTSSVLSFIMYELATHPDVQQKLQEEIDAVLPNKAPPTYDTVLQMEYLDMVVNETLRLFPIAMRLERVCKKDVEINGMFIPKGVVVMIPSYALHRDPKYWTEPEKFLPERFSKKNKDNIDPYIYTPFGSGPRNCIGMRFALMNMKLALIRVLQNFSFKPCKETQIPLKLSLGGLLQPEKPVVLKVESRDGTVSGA

Compound | outcome [1] | Potency [2] | Potency [3] | Potency [4]
CCN(CC)CCCCn1c(-c2ccccc2)nc2c(NCc3ccccc3)nc(C)nc21 | inactive | 7.94 µM (active) | inactive | inactive
CCN1CCCC1Cn1c(-c2ccccc2)nc2c(NC3CCCCC3)nc(C)nc21 (stereo unspecified) | inactive | 12.6 µM (active) | inactive | inactive
CCCn1c(-c2ccc(F)cc2)nc2c(NCCCCN3CCCC3)nc(C)nc21 | inactive | 15.8 µM (active) | inactive | inactive
CCN(CC)CCCC(C)n1c(-c2ccccc2)nc2c(NCc3ccccc3)nc(C)nc21 (stereo unspecified) | inactive | 5.01 µM (active) | inactive | inactive
CCN1CCCC1Cn1c(-c2ccccc2)nc2c(NCc3ccccc3)nc(C)nc21 (stereo unspecified) | inactive | 5.01 µM (active) | inactive | inactive
CCN(CC)CCn1c(-c2ccccc2)nc2c(NCCOC)nc(C)nc21 | inactive |  | inactive | inactive
Cc1nc(NC2CCCCC2)c2nc(-c3ccccc3)n(CCN3CCCCC3)c2n1 | inactive | 7.94 µM (active) | inactive | inactive
CCCn1c(-c2ccc(F)cc2)nc2c(NC3CCN(Cc4ccccc4)C3)nc(C)nc21 (stereo unspecified) | inactive | 15.8 µM (active) | inactive | inactive
Cc1nc(N2CCOCC2)c2nc(-c3ccccc3)n(CCN3CCCC3)c2n1 | inactive |  | inactive | inactive
CCCn1c(-c2ccc(F)cc2)nc2c(NCCCN(CCO)CCO)nc(C)nc21 | inactive |  | inactive | inactive
Cc1nc(NCc2ccccc2)c2nc(-c3ccccc3)n(CCCN3CCOCC3)c2n1 | inactive | 3.98 µM (active) | inactive | inactive
CCCCNc1nc(C)nc2c1nc(-c1ccccc1)n2CCCN1CCCCC1C (stereo unspecified) | inactive | 6.31 µM (active) | inactive | inactive
CCCCNc1nc(C)nc2c1nc(-c1ccccc1)n2C1CCN(Cc2ccccc2)C1 (stereo unspecified) | inactive | 7.94 µM (active) | inactive | inactive
Cc1nc(NC2CCCCC2)c2nc(-c3ccccc3)n(C(C)CN(C)C)c2n1 (stereo unspecified) | inactive | 12.6 µM (active) | inactive | inactive
CCCn1c(-c2ccc(F)cc2)nc2c(NCCCN3CCOCC3)nc(C)nc21 | inactive | 5.01 µM (active) | inactive | inactive
COCCNc1nc(C)nc2c1nc(-c1ccccc1)n2CCN1CCCCC1 | inactive | 10 µM (active) | inactive | inactive
Cc1nc(NCc2ccccc2)c2nc(-c3ccccc3)n(C(C)CN(C)C)c2n1 (stereo unspecified) | inactive | 10 µM (active) | inactive | inactive
COCCN(CCOC)c1nc(C)nc2c1nc(-c1ccccc1)n2CCCN1CCCCC1C (stereo unspecified) | inactive | 12.6 µM (active) | inactive | inactive
CCCn1c(-c2ccc(F)cc2)nc2c(N3CCN(CCn4ccnc4)CC3)nc(C)nc21 | inactive | 0.631 µM (active) | inactive | inactive
CCCCNc1nc(C)nc2c1nc(-c1ccccc1)n2CC1CCCN1CC (stereo unspecified) | inactive | 3.98 µM (active) | inactive | inactive
Cc1nc(NC2CCCCC2)c2nc(-c3ccccc3)n(CCCN3CCCCC3C)c2n1 (stereo unspecified) | inactive | 10 µM (active) | inactive | inactive

Compound | outcome [1] | Potency [2] | Potency [3] | Potency [4]
CCCn1c(-c2ccc(F)cc2)nc2c(NCCCN3CCCCC3C)nc(C)nc21 (stereo unspecified) | inactive | 10 µM (active) | inactive | inactive
CCN(CC)CCCC(C)n1c(-c2ccccc2)nc2c(NC3CCCCC3)nc(C)nc21 (stereo unspecified) | inactive | 12.6 µM (active) | inactive | inactive
COCCN(CCOC)c1nc(C)nc2c1nc(-c1ccccc1)n2CCCN(C)C | inactive |  | inactive | inactive
CCCn1c(-c2ccc(F)cc2)nc2c(NC(C)CN(C)C)nc(C)nc21 (stereo unspecified) | inactive |  | inactive | inactive
CCCn1c(-c2ccc(F)cc2)nc2c(NC3CC4CCC(C3)N4C)nc(C)nc21 (stereo unspecified) | inactive |  | inactive | inactive
CCCn1c(C)nc2c(N(CCN(C)C)Cc3ccccc3)nc(C)nc21 | inactive |  | inactive | inactive
Cc1nc(Nc2ccccc2)c2nc(-c3ccccc3)n(CCCN3CCCCC3C)c2n1 (stereo unspecified) | inactive |  | inactive | inactive
CCN(CC)CCCn1c(-c2ccccc2)nc2c(N(CCOC)CCOC)nc(C)nc21 | inactive |  | inactive | inactive
CCCn1c(C)nc2c(NCCN3CCOCC3)nc(C)nc21 | inactive |  | inactive | inactive
CCCCNc1nc(C)nc2c1nc(C)n2CCC | inactive |  | inactive | inactive
CCCn1c(-c2ccc(F)cc2)nc2c(NCCN(C(C)C)C(C)C)nc(C)nc21 | inactive |  | inactive | inactive
CCCCNc1nc(C)nc2c1nc(-c1ccccc1)n2CC1CCN(C)CC1 | inactive |  | inactive | inactive
CCCn1c(-c2ccc(F)cc2)nc2c(NCCCN(CC)CC)nc(C)nc21 | inactive |  | inactive | inactive
CCCn1c(-c2ccc(F)cc2)nc2c(NCC3CCCN3CC)nc(C)nc21 (stereo unspecified) | inactive |  | inactive | inactive
CCCn1c(C)nc2c(NC3CCN(Cc4ccccc4)C3)nc(C)nc21 (stereo unspecified) | inactive |  | inactive | inactive
COCCN(CCOC)c1nc(C)nc2c1nc(-c1ccccc1)n2CCN(C)C | inactive |  | inactive | inactive
CCCn1c(C)nc2c(NCCCCN(CC)CC)nc(C)nc21 | inactive |  | inactive | inactive
CCN(CC)CCCC(C)n1c(-c2ccccc2)nc2c(N3CCOCC3)nc(C)nc21 (stereo unspecified) | inactive |  | inactive | inactive
Cc1nc(NC2CCCCC2)c2nc(-c3ccccc3)n(CCN(C)C)c2n1 | inactive |  | inactive | inactive
CCCn1c(-c2ccc(F)cc2)nc2c(NCCN3CCCCC3)nc(C)nc21 | inactive |  | inactive | inactive
CCCn1c(C)nc2c(N(CCOC)CCOC)nc(C)nc21 | inactive |  | inactive | inactive

Compound | outcome [1] | Potency [2] | Potency [3] | Potency [4]
CCN(CC)CCCCn1c(-c2ccccc2)nc2c(NC3CCCCC3)nc(C)nc21 | inactive |  | inactive | inactive
CCCn1c(C)nc2c(NCc3ccccc3)nc(C)nc21 | inactive |  | inactive | inactive
CCN(CC)CCn1c(-c2ccccc2)nc2c(NC3CCCCC3)nc(C)nc21 | inactive |  | inactive | inactive
COCCN(CCOC)c1nc(C)nc2c1nc(-c1ccccc1)n2CCN1CCCC1 | inactive |  | inactive | inactive
COCCN(CCOC)c1nc(C)nc2c1nc(-c1ccccc1)n2CC1CCN(C)CC1 | inactive |  | inactive | inactive
CCN1CCCC1Cn1c(-c2ccccc2)nc2c(N3CCOCC3)nc(C)nc21 (stereo unspecified) | inactive |  | inactive | inactive
Cc1nc(N2CCOCC2)c2nc(-c3ccccc3)n(CCCN3CCCCC3C)c2n1 (stereo unspecified) | inactive |  | inactive | inactive
CCCCNc1nc(C)nc2c1nc(-c1ccccc1)n2CCCCN(CC)CC | inactive |  | inactive | inactive
CCCn1c(-c2ccc(F)cc2)nc2c(NCCCCN(C)C)nc(C)nc21 | inactive |  | inactive | inactive
CCN(CC)CCCC(C)n1c(-c2ccccc2)nc2c(NCCOC)nc(C)nc21 (stereo unspecified) | inactive |  | inactive | inactive
Cc1nc(NC2CCCCC2)c2nc(-c3ccccc3)n(CCN3CCCC3)c2n1 | inactive |  | inactive | inactive
Cc1nc(NCc2ccccc2)c2nc(-c3ccccc3)n(CCN(C)C)c2n1 | inactive |  | inactive | inactive
CCCn1c(C)nc2c(N3CCOCC3)nc(C)nc21 | inactive |  | inactive | inactive
COCCNc1nc(C)nc2c1nc(-c1ccccc1)n2CCN1CCCC1 | inactive |  | inactive | inactive
Cc1nc(N2CCOCC2)c2nc(-c3ccccc3)n(C(C)CN(C)C)c2n1 (stereo unspecified) | inactive |  | inactive | inactive
CCN(CC)CCCn1c(-c2ccccc2)nc2c(NCc3ccccc3)nc(C)nc21 | inactive |  | inactive | inactive
CCCn1c(C)nc2c(NC(C)CCCN(CC)CC)nc(C)nc21 (stereo unspecified) | inactive |  | inactive | inactive
CCCn1c(C)nc2c(NC3CCCCC3)nc(C)nc21 | inactive |  | inactive | inactive
CCCCNc1nc(C)nc2c1nc(-c1ccccc1)n2CCCN(CC)CC | inactive |  | inactive | inactive
CCCn1c(-c2ccc(F)cc2)nc2c(NCCN(CC)CC)nc(C)nc21 | inactive |  | inactive | inactive
